Assay results: ChEMBL document CHEMBL3988442, “University of Dundee, Small-Polar-MMV Screening Library” (2021)

biological target: AMP-activated protein kinase, AMPK (Homo sapiens) (UniProt P54646+O43741+P54619+Q9UGJ0+Q9Y478+Q13131+Q9UGI9); assay: AMP-dependent Kinase enzyme assay. An in vitro enzyme assay that detects ADP turnover that is directly proportional to AMPK activity. This uses naive AMPK that is activated during the assay with MK-8722; type: functional; set-up: scale not given: direction of the effect not stated beside the values; settings: 30 µM

Structure (SMILES) | Percent Effect
NC(=O)C1CCN(CCCNC(=O)Nc2nncs2)CC1 | 1.35%
CN1CCN(C(=O)CCn2ncc3ccccc32)CC(C(N)=O)C1 (stereo not given) | 7.38%
O=C(O)c1ccn(-c2ccc(NC(=O)c3ccccc3Cl)cc2)n1 | 5.04%
Cc1cc(C(=O)N2CCC(CCC(=O)NCCN(C)C)CC2)ccc1O | 21.5%
CCC(C)NC(=O)c1sccc1-n1cnnn1 (stereo not given) | 9.35%
CCCSCC(=O)NCc1cccc(CN(C)CC)c1 | 5.85%
N#CCCN(C(=O)CCc1cscn1)c1ccc2c(c1)OCCO2 | -3.58%
c1ccc(Cc2noc(-c3ccc(NCC4CCCCO4)nc3)n2)cc1 (stereo not given) | 3.99%
CN1CCOC(CNCC(=O)NCCc2ccc(F)cc2)C1 (stereo not given) | 4.27%
CCOc1ccc(NC(=O)NCCCN(C)S(C)(=O)=O)cc1C | -4.23%
CCN(CC)CCN(CC(C)C)c1cc(C(F)(F)F)nc2ncnn12 | 0.943%
NC(=O)C(NC1CCN(CC2CCCCC2)CC1)c1ccccc1 (stereo not given) | 0.144%
CN(C1CCCCC1)S(=O)(=O)NCC1Cc2ccccc2O1 (stereo not given) | -9.03%
CCCn1ccnc1-c1cccc(NC2CCOC2)c1 (stereo not given) | 1.21%
Cc1noc(C2CCN(Cn3cc(Br)cn3)CC2)n1 | 18.3%
N#Cc1ccc(CNCCc2cc(F)cc3c2OCOC3)cc1 | 4.17%
CCc1nc(C2CCCN2Cc2ncc(C)c(OC)c2C)no1 (stereo not given) | 0.391%
N#CC1COCCN1C(=O)c1ccc2[nH]cnc2c1 (stereo not given) | -8.21%
CC[C@@H](CO)NC(=O)c1cc(COc2ccc(OC)cc2Cl)[nH]n1 | -0.681%
N#CC1CCN(C(=O)CN2CC(c3ccccc3)CC2=O)CC1 (stereo not given) | 5.49%

Structure (SMILES) | Percent Effect
O=C(Nc1ccc2c(c1)C(=O)NC2=O)c1ccc(Cl)s1 | -3.34%
COc1cccc(S(=O)(=O)N2CCCCC2CCN2CCCC2=O)c1 (stereo not given) | 5.93%
Cc1ccccc1C(=O)NC(C)CN1CCOC1=O (stereo not given) | 14.9%
CO[C@@H]1c2ccccc2C2(CCN(C(=O)CNS(C)(=O)=O)CC2)[C@H]1O | 19.3%
Cc1cc(NC(=O)Cn2ccc(=O)c3ccccc32)[nH]n1 | -3.42%
Cc1c(C(=O)NCCC(=O)N2CCCC2)cccc1-c1ccccn1 | 13.9%
CCN1CC(COC(=O)c2cc(C)nn2CC)CC1=O (stereo not given) | 5.06%
CCc1nn(C)c(Cl)c1CN(CC)Cc1cnn(CC)c1 | 1.72%
COc1ccc(Cn2c(Cc3c(C)n[nH]c3C)n[nH]c2=O)cc1 | -5.3%
O=S(=O)(NC1CCCOC1)c1ccc(C(F)(F)F)nc1 (stereo not given) | 7.35%
CNC(=O)C1(C)CN(S(=O)(=O)c2cccc(OC)c2)CCO1 (stereo not given) | 4.63%
COc1ccc(CCCN(C)C(=O)c2cc(Cl)c[nH]2)cc1OC | 7.77%
CC(C)(C(=O)N[C@@H]1CCC[C@@H](O)[C@@H]1O)c1cccc(F)c1 | 15.9%
COc1ccc(Cl)cc1C(=O)N1C[C@@H](NC(=O)N(C)C)[C@H](C(C)C)C1 | 2.28%
O=C(CCN1CCCO1)N1CC[C@@H](CNC(=O)N2CCCC2)[C@H](O)C1 | -5.68%
c1ccc(C2Cn3ccnc3CN2Cc2ncc[nH]2)cc1 (stereo not given) | 11.3%
O=C(Cn1ccc(-c2ccccc2)n1)N1CCN(C(=O)C2CC2)CC1 | -3.88%
COCCN(Cc1sccc1C)C(=O)COc1cccnc1 | -3.19%
Cc1ccccc1Oc1ncccc1CNC(=O)Cn1cccnc1=O | -5.58%
CC(C)CC(=O)N1Cc2ccccc2CC1C(=O)Nc1nccs1 (stereo not given) | -4.39%
